This is a sample that favours compounds with a hit; in the whole collection about 6.6% have one here.
Mdm2 MdmX PPI = inhibitors of human Mdm2/MdmX interaction | 3% of 330,000 active | SaOS-2 split-luciferase Mdm2/MdmX complementation, luminescence | inhibition, % at 8 µM;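 active = inhibition of at least 50% at 8 µM in the primary screen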
Target sequence (O15151 whole entry, looked up): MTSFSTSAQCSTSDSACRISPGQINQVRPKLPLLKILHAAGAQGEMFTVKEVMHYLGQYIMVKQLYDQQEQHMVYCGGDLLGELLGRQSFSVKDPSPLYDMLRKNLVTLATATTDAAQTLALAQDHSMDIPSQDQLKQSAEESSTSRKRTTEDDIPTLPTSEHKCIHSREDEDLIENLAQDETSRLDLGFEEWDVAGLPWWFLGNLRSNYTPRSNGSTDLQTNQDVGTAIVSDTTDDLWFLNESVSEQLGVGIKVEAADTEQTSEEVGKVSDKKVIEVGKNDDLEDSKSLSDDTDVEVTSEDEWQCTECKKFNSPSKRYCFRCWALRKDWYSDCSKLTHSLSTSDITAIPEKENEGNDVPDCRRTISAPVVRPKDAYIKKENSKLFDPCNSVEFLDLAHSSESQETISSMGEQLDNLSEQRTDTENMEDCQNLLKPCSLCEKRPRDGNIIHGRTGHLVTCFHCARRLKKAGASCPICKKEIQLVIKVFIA
Target sequence (Q00987 whole entry, looked up): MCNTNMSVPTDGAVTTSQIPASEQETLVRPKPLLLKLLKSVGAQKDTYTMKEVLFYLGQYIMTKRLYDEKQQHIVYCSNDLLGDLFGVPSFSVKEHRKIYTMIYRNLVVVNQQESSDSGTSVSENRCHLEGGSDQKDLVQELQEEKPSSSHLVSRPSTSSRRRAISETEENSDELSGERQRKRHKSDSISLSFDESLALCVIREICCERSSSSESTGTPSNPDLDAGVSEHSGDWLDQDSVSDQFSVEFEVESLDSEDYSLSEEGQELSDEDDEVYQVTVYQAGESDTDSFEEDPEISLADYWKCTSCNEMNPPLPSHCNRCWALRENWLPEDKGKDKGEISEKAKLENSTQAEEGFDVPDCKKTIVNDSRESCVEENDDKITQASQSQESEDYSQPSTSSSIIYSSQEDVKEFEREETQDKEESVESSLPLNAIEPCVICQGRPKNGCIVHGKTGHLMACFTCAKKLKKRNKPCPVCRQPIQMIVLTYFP
Gli-Sufu block = antagonists of Gli-Sufu signaling; Sufu-KO-LIGHT fibroblasts, Gli luciferase reporter luminescence; inhibition, % at 5 µM; 0.74% of 340,000 active; AID 588413;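 active = inhibition above about 55%, limit read from the data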;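 note: 0% = DMSO-treated cells and 100% = wells with medium but no cells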
MPTP inh = inhibitors of mitochondrial permeability transition pore | 1.4% of 360,000 active | isolated mouse mitochondria, Ca2+ swelling absorbance, 30 min | AID 602449 | inhibition, % at 10 µM;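 active = inhibition of 50% or more, scaled per plate between neutral and stimulator controls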;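 note: 0% = DMSO wells given calcium and 100% = 1 mM EGTA wells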
CSC inhib = cancer stem cell inhibition | inhibition, % at 7.5 µM | 1.1% of 300,000 active | cancer stem cell-like cells viability, luminescence | AID 2717; in the data active = inhibition above about 75%; inconclusive = no clear call, values can overlap the other calls; tested in HMLE shEcad cells
GRIN3A LBD mod = modulates the human NR3A ligand-binding domain | NR3A LBD differential scanning fluorimetry, Tm shift; 0% = protein alone, 100% = glycine-bound protein | Tm shift relative to glycine control, % at 25 µM | 2.5% of 340,000 active | AID 1259313;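 active = melting temperature shift of at least 10% of the positive control shift, at one fixed dose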
Beta cell apopt = beta cell apoptosis inhibition; 0.8% of 300,000 active; INS-1E cytokine-induced death, ATP luminescence, 48 h; percent of positive-control rescue, neutral wells zero; protection from apoptosis, % (concentration not given with the values);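 active = Every replicate reaches about 75%, or at least half do and their mean reaches it too, limit read from the data; inconclusive = At least half of replicates reach the limit but their mean does not; inactive = Under half of replicates reach the limit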;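 note: 0% = cytokine-treated negative control wells and 100% = positive control rescue; higher means more ATP so stronger rescue from cytokine killing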
Mdm2-MdmX conf = confirmation of human Mdm2/MdmX interaction inhibitors; 55% of 10,000 active; inhibition, % at 8 µM; Mdm2-MdmX binding, luminescent assay; shares compounds with Mdm2 MdmX PPI; in the data active = inhibition above about 40%
FLuc counter = full-length luciferase inhibition in Mdm2/MdmX counter-screen. shares compounds with Mdm2 MdmX PPI. inhibition, % at 8 µM. 77% of 6,200 active. SaOS-2 full-length luciferase counterscreen, luminescence;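 active = mean inhibition at 8 µM reaching about 37%, which flags the compound as non-specific, limit read from the data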;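 note: p53-null SaOS-2 cells with luciferase driven by a doxycycline-inducible promoter; compound on cells about two nights before reading with doxycycline added after day one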
Active calls of the source: *; ? = inconclusive; . = no result given.

SMILES	Mdm2 MdmX PPI	Gli-Sufu block	MPTP inh	CSC inhib	GRIN3A LBD mod	Beta cell apopt	Mdm2-MdmX conf	FLuc counter
Oc1cc(-c2ccc(N3CCCCC3)nc2)cc2cccnc12	98*	21	4	.	-7	96*	97*	50*
O=C(Nc1nc(-c2ccccn2)cs1)c1ccccc1-n1cnnn1	72*	36	0	34	-1	78*	75*	30
CNC(=O)c1[nH]cnc1C(=O)Nc1ccc(Cl)cc1	33	-16	0	4	3	-3	.	.
Cc1ccc(C2=NN(C(=O)CCl)C(c3cccs3)C2)o1 (stereo not given)	100*	6	10	.	2	-24	100*	51*
O=C(CC1CS(=O)(=O)CC1CC(=O)Oc1ccccc1F)Oc1ccccc1F (stereo not given)	23	-9	-1	1	1	-5	.	.
CCOCCCNC(=O)CN(c1cc([N+](=O)[O-])ccc1OC)S(C)(=O)=O	6	-13	0	-11	-2	3	.	.
Cc1ccc(C)c(Nc2nc(N)c3ccccc3n2)c1	-78	-9	2	-13	-1	24	.	.
CC(C)c1ccc(N2C(=O)CC(Sc3nc4ccccc4o3)C2=O)cc1 (stereo not given)	100*	2	4	8	-5	.	29	.
CCCN1CCN(CCCNC(=O)c2cc3c(s2)-c2c(C)cccc2OC3)CC1	62*	37	0	14	-3	46	25	.
Cc1ccc(CNC(=O)COC(=O)c2cc(=O)[nH]c3ccccc23)cc1	5	3	0	-19	1	-1	.	.
Cc1ccc2c(c1)C(=O)C(=O)N2Cc1ccc(C(F)(F)F)cc1	72*	2	-2	53	-1	-13	14	.
CSc1ccc(CCNC(=O)c2cc(-c3ccccc3)c(N3CCOCC3)s2)cc1	6	-12	0	10	-3	12	.	.
COc1cc2c(cc1OC)C(c1ccccc1)N(C(=O)CCl)CC2 (stereo not given)	100*	9	0	-9	-2	9	9	.
CCCCn1nc(C(=O)N(C)CC(=O)Nc2ccc(F)c(F)c2F)ccc1=O	-3	-4	-1	-5	-4	3	.	.
O=C(Cn1cnc([N+](=O)[O-])c1)Nc1cc(Oc2ccc(Cl)cc2Cl)cc([N+](=O)[O-])c1	56*	-11	5	72	12*	17	26	.
Oc1ccc(-c2csc(Nc3ncccn3)n2)c(O)c1	-56	-78	0	-2	2	.	.	.
COc1ccc(OC)c(NC(=O)CSc2nnnn2-c2ccc3c(c2)OCO3)c1	58*	-2	-1	-5	2	-10	30	.
CC(=O)/C(C#N)=C1\NC(=O)C(Cc2ccc(C)c(C)c2)S1 (stereo not given)	84*	2	17	49	-9	7	91*	32
CCc1ccc(/C=C2/SC(=S)N(CCC(=O)NCCCN3CCOCC3)C2=O)cc1	12	8	3	8	-2	-4	.	.
COc1ccccc1NS(=O)(=O)c1cc(-c2cnc(C3CC3)o2)ccc1C	53*	13	-1	-7	-5	7	46*	56*
O=C1c2ccccc2-c2onc3ccc(NCc4ccco4)c1c23	58*	19	6	51	-2	44	25	.
Fc1ccccc1-c1csc(-c2cccnc2)n1	-14	31	0	-6	2	5	.	.
CN(C)S(=O)(=O)N1CCN(C(=O)c2ccccc2)CC1	8	4	0	1	0	-3	.	.
O=[N+]([O-])c1cc(-c2nc(-c3ccncc3)no2)ccc1Cl	99*	-15	2	36	2	3	81*	23
COc1cc(C(=O)N/N=C/c2ccsc2C)cc(OC)c1OC	77*	-4	0	76*	1	20	67*	89*
SMILES	Mdm2 MdmX PPI	Gli-Sufu block	MPTP inh	CSC inhib	GRIN3A LBD mod	Beta cell apopt	Mdm2-MdmX conf	FLuc counter
COc1cc(OC)c(C(=O)O/N=C(\N)c2ccccc2)cc1OC	57*	1	1	-13	1	2	4	.
COc1ccc(C(=O)NC(=S)NNC(=O)[C@H]2C[C@@H]2c2ccccc2)cc1OC	62*	-15	-1	29	0	18	20	.
C[C@H](CO)N1C[C@H](C)[C@@H](CN(C)C(=O)NC2CCCCC2)Oc2c(NC(=O)C3CC3)cccc2C1=O	-34	-2	1	3	2	-3	.	.
O=C(Cc1ccccc1)Nc1ncnc2c1C(c1ccccc1)c1c(ccc3ccccc13)O2 (stereo not given)	90*	8	1	42	-4	13	23	.
Cc1ccc(S(=O)(=O)c2cc3c(=O)n4ccccc4nc3n(C)c2=N)cc1C	86*	17	2	-11	2	-8	24	.
O=C(CCCCCn1c(=S)[nH]c2ccc(N3CCOCC3)cc2c1=O)NCc1ccccc1Cl	8	.	0	30	-1	8	.	.
CCC(C(=O)O/N=C(\N)c1ccc(Cl)cc1)c1ccccc1 (stereo not given)	64*	-7	3	-12	1	-3	14	.
O=C1NC(=Nc2ccccc2Cl)S/C1=C\c1ccc(C(=O)O)cc1	1	4	1	-4	0	-5	.	.
O=c1[nH]c2cc([N+](=O)[O-])ccc2c2ccccc12	.	-7	0	.	-1	.	.	.
CCN1CCN(c2cc(C)c3cc(NC(=O)c4cncc(Br)c4)ccc3n2)CC1	66*	3	0	-3	1	-3	27	.
COc1ccc(-c2cncnc2-c2ccc(OC)cc2O)cc1	62*	-8	0	-10	2	-22	62*	27
NC(=O)c1ccccc1NC(=O)c1cccc(C(=O)Nc2ccccc2C(N)=O)n1	37	8	3	-1	1	0	.	.
OC(CNCc1ccco1)Cn1c2ccc(Br)cc2c2cc(Br)ccc21 (stereo not given)	75*	-1	10	106*	24*	3	31	70*
CCS(=O)c1ccccc1C(=O)OCC(=O)N1CCC(c2ccccc2)=N1 (stereo not given)	2	2	-1	-12	-1	-4	.	.
Cc1ccc(C(=O)O/N=C(\N)Cc2ccc([N+](=O)[O-])cc2)c(Cl)c1	90*	-3	3	-1	-3	-4	60*	43*
Cc1cc(NC(=O)CSc2nc3ccsc3c(=O)n2CCCC(=O)NCCc2ccccc2)no1	15	9	-5	-7	0	2	.	.
COC(=O)Cn1c(O)c(N=NC(=O)CNC(=O)COc2cccc(C)c2)c2ccccc21	-2	-21	0	-19	-3	-2	.	.
COc1ccc(-c2cc(C(=O)NNC(=O)c3csc(N4CCOCC4)n3)c3ccccc3n2)cc1OC	34	9	-2	0	-5	18	.	.

Source: PubChem BioAssay
